Screening data deposited in PubChem by National Center for Advancing Translational Sciences (NCATS).
HP1b binding inh – HTS for Inhibitors of HP1-beta Chromodomain Interactions with Methylated Histone Tails | AlphaScreen HP1-beta / biotin-H3K9me3 peptide binding | Potency, µM (top dose mostly 114 µM), hits mostly inhibitors | 0.56% of 390,000 active | AID 540317, 2011; also: nearly all actives have a fitted effect of over 70% in size
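Compound inhibition of the preformed complex between 50 nM HP1-beta and 50 nM biotinylated H3K9me3 peptide was read by AlphaScreen. Buffer was PBS pH 7.4 with 0.01% Tween-20. Incubations ran 30 min at room temperature, with 10 ug/mL donor/acceptor beads.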
BAZ2B inh – qHTS Assay for Inhibitors of BAZ2B. AlphaScreen BAZ2B-H3K14Ac peptide displacement. Potency, µM (doses to about 114 µM), most hits filed as inhibitors. Bromodomain adjacent to zinc finger domain protein 2B (Homo sapiens), Q9UIF8. 4.4% of 360,000 active. AID 504333, 2011; also: nearly all actives have a fitted effect of over 60% in size
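Multi-concentration screen (max 110 uM) measuring displacement of acetylated histone H3 peptide from BAZ2B by AlphaScreen, using 50 nM protein, 50 nM peptide and 10 ug/mL streptavidin donor plus Ni-chelate acceptor beads.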
VDR inhibitor – Inhibitors of the vitamin D receptor (VDR): qHTS | VDR-SRC2-3 peptide fluorescence polarization, 2 h | Potency, µM, most hits filed as inhibitors | 0.93% of 400,000 active
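FP read-out; VDR + SRC2-3 coactivator peptide; 23 nl compound by pintool; 2 h RT incubation; reagents held at 4 deg C, protected from light.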
JMJD2A Tudor inh – qHTS Assay for Inhibitors of JMJD2A-Tudor Domain; Lysine-specific demethylase 4A (Homo sapiens), O75164; AlphaScreen JMJD2A-Tudor / H3K4me3 peptide binding; Potency, µM (top dose mostly 114 µM), usual class: inhibitors; 4.4% of 390,000 active; also: nearly all actives have a fitted effect of over 50% in size
G9a block – qHTS Assay for Inhibitors of Histone Lysine Methyltransferase G9a | Histone-lysine N-methyltransferase EHMT2 (Homo sapiens), Q96KQ7 | G9a H3K9 monomethylation, AlphaScreen, 2 h | Potency, µM (titrated, usually from 102 µM), hits mostly inhibitors | 8.8% of 350,000 active | AID 504332, 2011; also: nearly all actives have a fitted effect of over 75% in size
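Quantitative HTS format: methyltransferase activity on a biotin-tagged H3K9 peptide is measured by AlphaScreen, using a rabbit anti-monomethyl-H3K9 antibody with streptavidin donor and anti-IgG acceptor beads. Final levels are 20 nM enzyme, 500 nM peptide, 20 uM SAM; 2 h RT.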
PLK1 PBD inh – qHTS for Inhibitors of PLK1-PDB (polo-like kinase 1 - polo-box domain): Primary Screen | Potency, µM, usual class: inhibitors | AID 720504, 2013 | 2.8% of 360,000 active | Plk1 PBD binding of FITC phosphopeptide, fluorescence polarization; also: series mostly up to about 57 µM; nearly all actives have a fitted effect of over 65% in size
Target sequence (P53350 whole entry, looked up, the tested form may be a part): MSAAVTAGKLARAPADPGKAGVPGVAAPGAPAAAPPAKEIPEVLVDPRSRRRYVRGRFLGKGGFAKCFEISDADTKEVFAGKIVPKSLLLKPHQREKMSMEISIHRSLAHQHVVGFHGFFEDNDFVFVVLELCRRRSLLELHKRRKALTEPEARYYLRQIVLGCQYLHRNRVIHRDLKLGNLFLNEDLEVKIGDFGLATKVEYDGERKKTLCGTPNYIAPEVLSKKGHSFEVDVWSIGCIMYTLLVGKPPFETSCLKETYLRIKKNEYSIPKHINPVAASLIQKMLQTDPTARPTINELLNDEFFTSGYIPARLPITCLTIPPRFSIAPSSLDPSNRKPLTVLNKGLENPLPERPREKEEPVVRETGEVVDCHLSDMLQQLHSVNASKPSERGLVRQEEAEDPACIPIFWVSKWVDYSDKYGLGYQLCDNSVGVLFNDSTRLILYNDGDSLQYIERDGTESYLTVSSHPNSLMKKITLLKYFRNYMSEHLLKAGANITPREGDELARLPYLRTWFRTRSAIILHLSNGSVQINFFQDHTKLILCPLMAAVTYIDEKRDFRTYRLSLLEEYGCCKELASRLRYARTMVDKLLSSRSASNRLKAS
Of the large screens only hits and unclear results are named; the others gave an inactive call. Rows were chosen to be rich in hits. Some 11% of all compounds tested hit in one or more screens of this group. Calls follow the shape of the dose curve; as a rule, active = well fitted curve in the direction sought with a large enough effect; inconclusive = small, poorly fitted or top-dose-only effect, or another doubt; inactive = no such curve, though single readings can be large; an effect the other way counts as inactive or inconclusive.

Cc1cccc(/C=C/C(=O)c2ccc(NC3=NCCCS3)cc2)c1	BAZ2B inh inconclusive, VDR inhibitor 20µM, JMJD2A Tudor inh 45µM, G9a block inconclusive
CCN(CC)CCCNC(=O)c1[nH]c2ccccc2c1Sc1ccc(Cl)cc1	HP1b binding inh inconclusive, BAZ2B inh inconclusive, JMJD2A Tudor inh inconclusive, G9a block inconclusive
Cc1ccc(/C=N/Nc2cc(C)nc(NCc3ccccc3)n2)cc1	BAZ2B inh inconclusive, JMJD2A Tudor inh inconclusive, G9a block 32µM
COc1cc(/C=C/C(=O)NC2CCCCC2)cc(OC)c1OC	VDR inhibitor inconclusive, PLK1 PBD inh 26.7µM
O=C(Nc1ccc(C(=O)OCc2cc(=O)n3c4c(sc3n2)CCCC4)cc1)c1ccc(F)cc1	none (no result: PLK1 PBD inh)
CC(=O)Oc1ccc2c(=O)c(Oc3ccccc3)c(C)oc2c1OC(C)=O	JMJD2A Tudor inh inconclusive, G9a block 3.2µM
C=CC[C@@H](CC(=O)N[C@@H](CO)Cc1ccccc1)C(=O)N[C@@H](COC(=O)[C@@H](CC=C)Cc1ccc(F)cc1)Cc1ccccc1	none (no result: BAZ2B inh, G9a block)
CN(C)CCCN(C(=O)c1cc(Cl)sc1Cl)c1nc2cc3c(cc2s1)OCO3	BAZ2B inh inconclusive, JMJD2A Tudor inh inconclusive, G9a block 50µM
C#CCOCCOCCOCCNc1nc(N2CCN(C(=O)CCCCCCCCCCNC(=O)[C@H]([C@@H](C)CC)n3cc(CCCCN=C(N)N)nn3)CC2)nc(N2CCN(C(=O)CCCCCCCCCCNC(=O)[C@H](CCCCN)n3cc(C)nn3)CC2)n1	HP1b binding inh 35µM, BAZ2B inh 50µM, JMJD2A Tudor inh 22µM
CN(C)S(=O)(=O)c1cccc(-c2nn(-c3ccccc3)cc2/C=C2\SC(=S)NC2=O)c1	HP1b binding inh inconclusive, BAZ2B inh 31.6µM, JMJD2A Tudor inh 39.8µM, G9a block 39.8µM, PLK1 PBD inh 21.2µM
Cc1sc2ncnc(N3CCC(C(=O)Nc4ccc(S(N)(=O)=O)cc4)CC3)c2c1C	G9a block inconclusive
Cc1ccc(NC(=O)c2ccco2)cc1C	BAZ2B inh inconclusive, PLK1 PBD inh 21.2µM
O=C(Nc1nnc(C2=COCCO2)o1)c1ccc(S(=O)(=O)N2CCCCC2)cc1	JMJD2A Tudor inh 79µM, G9a block inconclusive (no result: BAZ2B inh)
CCC(Sc1ncnc2sc(C)c(C)c12)C(=O)OC (stereo unspecified)	BAZ2B inh inconclusive, G9a block 2µM
COc1cccc(C(=O)NCCS(=O)(=O)N2CCCC(C)C2)c1 (stereo unspecified)	none (no result: HP1b binding inh, BAZ2B inh, VDR inhibitor, JMJD2A Tudor inh, G9a block)
CCC(c1c(C)[nH]oc1=O)c1c(C)[nH]oc1=O	JMJD2A Tudor inh 25µM, G9a block inconclusive
CC(=O)c1sc2c(c1C)c(=O)n(-c1ccc(Cl)cc1)c(=O)n2Cc1ccc(Cl)cc1	none (no result: PLK1 PBD inh)
COc1ccc(N2CCN(CCCNC(=O)c3ccc4nc(N5CCCCC5)sc4c3)CC2)cc1	HP1b binding inh inconclusive, BAZ2B inh 25µM, JMJD2A Tudor inh 45µM, G9a block inconclusive (no result: PLK1 PBD inh)
CN1CCN(C=NC2=NN(c3cccc(C(F)(F)F)c3)CC2)CC1	HP1b binding inh inconclusive, BAZ2B inh inconclusive, JMJD2A Tudor inh inconclusive, G9a block 2.8µM
COc1cccc(NC(=S)NNC(=O)C(C)n2nc(C)c([N+](=O)[O-])c2C)c1 (stereo unspecified)	G9a block 39.8µM, PLK1 PBD inh inconclusive
O=S(=O)(c1ccccc1)N(CC(O)COc1ccccc1)c1ccccc1 (stereo unspecified)	none
COc1cc(SC)ccc1C(=O)NC1CCCCC1	G9a block 1.1µM
CN1CCN(C2Cc3ccccc3Sc3cc(C(F)(F)F)ccc32)CC1 (stereo unspecified)	none (no result: BAZ2B inh, G9a block)
COc1ccc(N(CC(=O)NCc2ccccc2C)S(=O)(=O)c2ccccc2[N+](=O)[O-])c(OC)c1	G9a block inconclusive
COCCn1c(C)c(C)c(S(=O)(=O)c2ccccc2)c1N	BAZ2B inh inconclusive, G9a block 35µM
CCOc1ccccc1NC(=O)COC(=O)c1cn(CC)c2nc(C)ccc2c1=O	none (no result: PLK1 PBD inh)
Cc1ccc2sc(N(CCCN(C)C)C(=O)CN3C(=O)c4ccccc4C3=O)nc2c1C	G9a block 50µM (no result: BAZ2B inh)
CC(C)[C@@H](CC(=O)N[C@@H]1CCCC[C@H]1C(=O)N[C@H](CC(=O)N[C@@H](CCC(=O)O)CC(=O)O)Cc1c[nH]c2ccccc12)NC(=O)C[C@H](Cc1ccccc1)NC(=O)[C@@H]1CNCC[C@H]1N	none (no result: HP1b binding inh, BAZ2B inh, JMJD2A Tudor inh, G9a block, PLK1 PBD inh)
O=[N+]([O-])c1ccc2c(c1Nc1ccccc1Cl)=NC1(CCCCC1)N=2	JMJD2A Tudor inh inconclusive
Cc1cc([N+](=O)[O-])cc([N+](=O)[O-])c1NCC(C)C	HP1b binding inh 40µM, BAZ2B inh 13µM, JMJD2A Tudor inh 45µM, G9a block 16µM
Nc1c(Cl)ncnc1Nc1ccc(C(=O)O)cc1	JMJD2A Tudor inh 13µM (no result: BAZ2B inh, G9a block)
Oc1ccc(C(=S)N2CCCCC2)cc1	G9a block 45µM, PLK1 PBD inh 19µM
CS(=O)(=O)N1CCC2(CCN(C(=O)Nc3cccc(C#N)c3)CC2)CC1	none (no result: HP1b binding inh, BAZ2B inh, JMJD2A Tudor inh, PLK1 PBD inh)
CC1CCCN(S(=O)(=O)c2ccc(NC(=O)CNC3CCCC3)cc2)C1 (stereo unspecified)	G9a block 40µM
CC(=O)c1cccc(NC(=O)c2ccc3c(c2)OCO3)c1	VDR inhibitor 79.4µM, JMJD2A Tudor inh inconclusive, PLK1 PBD inh 23.8µM (no result: G9a block)
COc1ccc(NCC(=O)N/N=C/c2cc([N+](=O)[O-])ccc2N2CCCC2)cc1	HP1b binding inh inconclusive, BAZ2B inh inconclusive, VDR inhibitor inconclusive, JMJD2A Tudor inh inconclusive, G9a block 8.91µM, PLK1 PBD inh 13.4µM
COC(=O)[C@H](C)[C@H](CC(C)C)NC(=O)[C@H](C)[C@H](CC(C)C)NC(=O)c1ccccn1	none (no result: BAZ2B inh, G9a block, PLK1 PBD inh)
O=c1c(C(c2ccc(F)cc2)c2c(O)nc3n(c2=O)CCS3)c(O)nc2n1CCS2	VDR inhibitor inconclusive, PLK1 PBD inh 18.9µM
COc1cc(C(=O)Nc2nonc2-c2ccc(C)c(C)c2)cc(OC)c1OC	none (no result: PLK1 PBD inh)
Cn1c(=O)oc2cc(S(=O)(=O)N3CCC(C(=O)N4CCN(c5ccc(Cl)cc5)CC4)CC3)ccc21	none (no result: PLK1 PBD inh)
COc1ccc(NC(=O)Cc2ccc(NC(=O)N3CCCCc4ccccc43)cc2)c(OC)c1	none (no result: PLK1 PBD inh)
CCOc1ccc(CNC(=O)c2cccc(NC(=O)C3=C(C)OCCS3)c2)cc1	BAZ2B inh 50.1µM, G9a block inconclusive
COc1ccc(CC(=O)NCc2ccccc2)cc1	none
CC12CCC(C(=O)NNc3ccccc3)(OC1=O)C2(C)C (stereo unspecified)	G9a block 56.2µM
CCCCn1cnc2c(c(-c3ccccc3)c(-c3ccccc3)n2Cc2ccco2)c1=N	BAZ2B inh inconclusive (no result: G9a block)
CCc1ccc(CN(C)C(=O)c2cc(COc3ccc(-n4cncn4)cc3)on2)cc1	none
CCOC(=O)C1CCN(S(=O)(=O)c2ccc3c(c2)CCN3C(=O)C2CCC2)CC1	VDR inhibitor inconclusive, JMJD2A Tudor inh inconclusive, PLK1 PBD inh 27µM (no result: G9a block)
Cc1cc(C)c(C(=O)COC(=O)c2cccc(S(=O)(=O)N3CCOCC3)c2)cc1C	none (no result: HP1b binding inh, BAZ2B inh, VDR inhibitor, JMJD2A Tudor inh, G9a block)
Cc1onc(-c2ccccc2Cl)c1C(=O)OCC(=O)c1c(N)n(C)c(=O)n(C)c1=O	none
COc1ccccc1CN1CCCC2(CCN(C(=O)c3ccco3)CC2)C1	none (no result: HP1b binding inh, BAZ2B inh, JMJD2A Tudor inh, PLK1 PBD inh)
COc1cccc(NC(=O)Cc2ccc(NC(=O)N3CCCCc4ccccc43)cc2)c1	JMJD2A Tudor inh 11µM (no result: PLK1 PBD inh)
O=C(COc1ccc([N+](=O)[O-])cc1)NC(=O)NC1CCS(=O)(=O)C1 (stereo unspecified)	G9a block inconclusive
COc1ccc(C=O)c(OCc2cn(CC(=O)c3ccc(O)cc3)nn2)c1	JMJD2A Tudor inh 79µM (no result: BAZ2B inh, G9a block)
